High-throughput results (PubChem BioAssay)
TRHR PAM: allosteric enhancers of human TRH receptor; P34981; TRHR cells, fluo-8 calcium fluorescence, EC20 TRH enhancement; enhancement, % at 2 µM; 0.66% of 360,000 active; AID 493056; in the data active means enhancement above about 30%
Target sequence (P34981 whole entry, looked up): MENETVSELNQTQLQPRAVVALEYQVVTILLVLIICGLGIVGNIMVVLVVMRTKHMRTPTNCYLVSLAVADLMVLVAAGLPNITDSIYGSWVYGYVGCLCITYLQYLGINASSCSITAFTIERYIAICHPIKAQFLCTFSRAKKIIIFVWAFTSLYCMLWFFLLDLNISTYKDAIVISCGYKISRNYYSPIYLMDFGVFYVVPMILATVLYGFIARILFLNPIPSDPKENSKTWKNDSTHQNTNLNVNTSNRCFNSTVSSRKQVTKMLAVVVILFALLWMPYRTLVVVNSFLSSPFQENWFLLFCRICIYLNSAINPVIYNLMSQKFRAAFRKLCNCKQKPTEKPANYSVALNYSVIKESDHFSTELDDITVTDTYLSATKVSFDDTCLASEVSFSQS
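TRHR-expressing cells loaded with fluo-8 calcium dye were read kinetically (ex 480/em 530) during compound addition, then stimulated with an EC20 of TRH (10 nM final). Enhancement of the Gq-mediated intracellular calcium response was scored.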
D1 agonist: activates the human D1 dopamine receptor | HEK293 T-REx D1 cells, calcium flux, agonist mode | activation, % at 2 µM | 1% of 360,000 active | AID 504660
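Agonism was scored from calcium flux recorded over 180 s (1 read/s) after pintool compound addition, following a 10-cycle baseline. Cells were inducible force-coupled HEK293 TREx D1, plated overnight at 30 C and loaded with no-wash calcium dye.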
D1 antagonist: human D1 dopamine receptor antagonism; activity change, negative = inhibition, % at 10 µM; AID 504652; 3.2% of 360,000 active; P21728; HEK293 TREx D1 cells, calcium flux, dopamine EC80; active compounds read low; in the data active means activity change below about -30%
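Inducible Hek293 Trex D1 cells (tetracycline, overnight, 30 C). Calcium dye 30–90 min RT. Antagonist mode: EC80 dopamine added after 180 s compound read.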
TRHR agonist: activates the human TRH receptor; activation, % at 2 µM; 0.18% of 360,000 active; TRHR cells, calcium flux fluo-8, FDSS agonist mode; AID 493084; P34981
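Fluo-8-loaded TRHR cells; 10 s baseline, compound added, kinetic Ca2+ fluorescence read 1/s, agonist mode.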
GRP78 ERSR act: ER stress response induction in glioma. 0.02% of 420,000 active. AID 602332. U87-MG GRP78 promoter luciferase reporter, 16 h. Potency, µM, actives largely listed as activators; active means well fitted activation curve with a large enough effect; inconclusive means small, poorly fitted or top-dose-only effect; inactive means no such curve, though single readings can be large or run the other way; further: series mostly up to about 76 µM; nearly all actives have a fitted effect of over 35% in size
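ERSR induction read as luciferase luminescence (Bright-Glo, 10 min at room temperature) in stably transfected human U87-MG glioma cells exposed to compounds for 16 h, using GRP78 as sensor.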
D1 PAM: human D1 dopamine receptor positive modulation; P21728; HEK293 TREx D1 cells, calcium flux, dopamine EC20 potentiation; potentiation, % at 10 µM; 0.036% of 360,000 active; in the data active means potentiation above about 30%
Each line names hits and unclear results; the compound was inactive in the other large screens; ! = repeats disagree. Only some compounds are listed: those with a hit (about 4% of all), similar ones and a draw of the others. Unless noted, no stated cut-off is given here; in the data, active means activation above about 30%; inactive means the rest.

COc1cc(N)c(Cl)cc1C(=O)N[C@H]1CCN(CCCOc2ccc(F)cc2)C[C@H]1OC	none
Cc1ccc(NC(=O)C2CCN(c3ncnc4sc(C)c(C)c34)CC2)cc1S(=O)(=O)N(C)C	none
O=C(CN1CCN(Cc2ccccc2)C1=O)NCc1cccs1	none
COc1cccc(/C=N/N2C(=O)CSC2=S)c1O	none
Cc1ccc(S(=O)(=O)N(C)c2ccc(OCC(=O)Nc3nc(-c4ccccc4)cs3)cc2)cc1	D1 antagonist -37.4
CC(C)COc1ccc(C(=O)Nc2scc(-c3ccc(Br)cc3)c2C(=O)OC(C)C)cc1	TRHR PAM 31
Cc1c(C(=O)N2CCOCC2)c(S(=O)(=O)Nc2cccc(Br)c2)c(C)n1C	none
Cc1oc(-c2ccccc2Cl)nc1CN1CCCC1c1ccc(F)cc1 (configuration not stated)	none
CC1CCCC(C)N1CC(O)COc1c(F)cc(Br)cc1F (configuration not stated)	D1 antagonist -52
CNC(=S)N1N=C(c2ccc(C)cc2)CC1c1ccc(N(C)C)cc1 (configuration not stated)	D1 agonist 36
Cc1cccc(N(C)C(=O)CCS(=O)(=O)c2ccc3c(c2)n(C)c(=O)c(=O)n3C)c1	D1 antagonist -32 (no result: GRP78 ERSR act)
C#CCOCCOCCOCCNc1nc(N2CCN(C(=O)CCCCCCCCCCNC(=O)[C@H]([C@@H](C)CC)n3cc(CCCCCN)nn3)CC2)nc(N2CCN(C(=O)CCCCCCCCCCNC(=O)[C@H](CO)n3cc(CCCCCN)nn3)CC2)n1	D1 agonist 50.1
Cc1cccc(NC(=O)c2cccc(S(=O)(=O)N3CCCCC3)c2)c1	none
O=C(COC(=O)c1ncc(Cl)c(Cl)c1Cl)NC1CCCCCC1	D1 antagonist -44
O=C(CC1NCCNC1=O)Nc1ccc(Cl)c(Cl)c1 (configuration not stated)	none
Cc1ccc(Cn2c(C(C)Nc3nc(-c4ccc(F)cc4)cs3)nc3cc(Cl)c(Cl)cc32)cc1 (configuration not stated)	none (no result: TRHR PAM, D1 agonist, D1 antagonist, TRHR agonist, D1 PAM)
CCCN(C(=O)CCOc1ccc(C(C)(C)C)cc1)c1c(N)n(Cc2ccccc2)c(=O)[nH]c1=O	D1 antagonist -50
Cc1ccc(C(=O)NC2(C(F)(F)F)C(=O)Nc3c2c(=O)[nH]c(=O)n3CCc2ccccc2)cc1 (configuration not stated)	D1 antagonist -40
O=C(N/C(=C\c1ccco1)C(=O)N1CCCCC1)c1ccc([N+](=O)[O-])cc1	none (no result: TRHR PAM, D1 agonist, D1 antagonist, TRHR agonist, D1 PAM)
Cc1cc(N2CCN(C)CC2)nc2ccc(NC(=O)CCC(=O)NCCCOC(C)C)cc12	none
COc1ccc(/C=C2\N=C(SC)N(c3ccccc3OC)C2=O)cc1	D1 antagonist -34
CC(C)C(NS(=O)(=O)c1ccccc1F)C(=O)N1CCc2ccccc2C1 (configuration not stated)	D1 antagonist -37
CN1CCc2c(sc3c2C(=O)NC(c2ccccc2)N3)C1 (configuration not stated)	none
CC1=NNC(=O)C(CC(=O)Nc2ccc(Cl)c(Cl)c2)C1 (configuration not stated)	D1 antagonist -35.5
Cc1cc(C)n(-c2ccc(C(=O)Oc3ccc4c(c3)OCO4)cc2)n1	none
CCCc1cc(=O)n2nc(N3CCC(C(=O)N4CCN(c5ccc(OC)cc5)CC4)CC3)sc2n1	none
COc1ccc(-c2csc3ncnc(N4CCN(c5ccccc5O)CC4)c23)cc1	D1 agonist 43.9
CC(NS(=O)(=O)c1ccc(Cl)cc1)C(=O)OCC(=O)Nc1ccc(N(C)C)cc1 (configuration not stated)	D1 antagonist -45.3
Cc1ccc(-c2nn(-c3ccccc3)cc2/C=C/C(=O)Nc2nccs2)cc1	D1 antagonist -31
COc1ccc(-n2ncc3c(=O)n(CC(C)=O)cnc32)cc1	D1 antagonist -33.7
Cn1c(SCC(=O)Nc2sccc2C(N)=O)nc2ccccc2c1=O	none (no result: TRHR PAM, D1 agonist, D1 antagonist, TRHR agonist, D1 PAM)
Cc1cc(C)n(-c2nnc(Cl)c3ccccc23)n1	none
Cc1ccccc1CN(C)C(C)C(=O)Nc1ccccc1F (configuration not stated)	TRHR PAM 40
COC(=O)c1cc(CSc2nc3ccc(C)cc3[nH]2)oc1C	D1 antagonist -47
CCOc1ccc2[nH]c3nc(SCC(=O)NC4CC4)nnc3c2c1	none
O=C(Cc1ccc(-c2ccccc2)cc1)NCCN1CCOCC1	none
Cc1c(Cl)cccc1-n1c(SCC(=O)NCc2ccccc2)nc2n[nH]c(C)c2c1=N	TRHR PAM 42
O=C(Nc1ccc(-c2nc3ccccc3o2)c(O)c1)c1cc(-n2cnnc2)ccc1Cl	none
CN(C)CCN(Cc1ccccc1)C(=O)[C@H](Cc1ccccc1)N1C(=O)c2ccccc2C1=O	none
CCN(CC)C(=O)c1ccc(-c2nnc(Nc3ccc(O)cc3)c3ccccc23)cc1	D1 PAM 43
CCOC(=O)CC(=O)CSc1nc(-c2cccnc2)ccc1C#N	D1 agonist 34
OC(CNCCNc1ncccc1C(F)(F)F)Cn1ccc2ccccc21 (configuration not stated)	D1 antagonist -35.9
CNC(=O)c1cn(-c2ccccc2)c(=O)c2ccccc12	D1 antagonist -73
Cc1nc(-c2ccc(S(=O)(=O)NCc3ccc(N(C)C)cc3)cc2)co1	none
Cc1ccc(Cl)cc1-n1c(=O)c2sc3ccccc3c2n(Cc2ccccc2)c1=O	none
CCc1ccc(Sc2cc(C(=O)NC(C)CC)c3ccccc3n2)cc1 (configuration not stated)	none
Cn1c(=O)oc2cc(S(=O)(=O)Nc3ccc(Cl)cc3)ccc21	none
CCOC(=O)C1CCCN(C(=O)c2ccccc2[N+](=O)[O-])C1 (configuration not stated)	none
COc1ccc2c(c1)O[C@@H](c1cccc(C(F)(F)F)c1)[C@H](OC(=O)N[C@H]1CCCc3ccccc31)C2=O	none (no result: GRP78 ERSR act)
O=C(NCCCN1CCOCC1)c1ccc2c(c1)N(Cc1ccccc1)C(=O)c1ccccc1S2	none
O=C(CN1C(=O)c2ccccc2S1(=O)=O)N1CCOCC1	D1 antagonist -34
CN(CC(=O)Nc1cccc(Cl)c1)S(=O)(=O)c1ccc2[nH]c3c(c2c1)CCCC3	D1 antagonist -35
COc1cccc(/C(O)=C2/C(=O)C(=O)N(c3ccccn3)C2c2ccc(OC)c(OC)c2)c1 (configuration not stated)	none
COc1cc2c(cc1OC)CN(C(=O)/C=C/c1ccc(F)cc1)CC2	none
COc1ccc(NS(=O)(=O)c2cccc(-c3nnc(-c4ccccc4)o3)c2)cc1	D1 antagonist -31.7
O=c1oc(-c2ccco2)nc2ccccc12	D1 antagonist -39
COc1ccccc1NC(=O)COC(=O)CCC1CCCC1	none (no result: TRHR PAM, D1 agonist, D1 antagonist, TRHR agonist, D1 PAM)
CCc1ccc(-c2nc(CN3CCCC(C(=O)O)C3)c(C)o2)cc1 (configuration not stated)	none (no result: D1 PAM)
CCN1CCN(c2ccc(NC(=O)Cc3ccccc3)cc2)CC1	D1 antagonist -62
CCOC(=O)c1ccccc1NC(=O)Cn1cnc2c(cnn2-c2ccc(F)cc2)c1=O	none
